TDP1 cell CPT: DT40-hTDP1 cell growth loss with CPT; chicken DT40 Tdp1-/-;hTDP1 cells + 20 nM CPT, ATP luminescence, 48 h; Potency, µM (titrated, usually from 46.2 µM), without a hit: at the top dose activity change, negative = growth inhibition, most hits filed as inhibitors; 12% of 420,000 active; AID 686979; further: potency means the concentration at half of the fitted maximal effect; nearly all actives have a fitted effect of over 55% in size
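Chicken DT40 Tdp1-/- cells complemented with human TDP1, 400 cells/well, exposed to compounds plus 20 nM camptothecin for at least 48 h at 37 C; viability read as ATP content by CellTiter-Glo luminescence.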
IL-1B inflam inh: inflammasome signaling inhibition, IL-1 beta readout | THP-1 LPS/ATP IL-1B secretion, AlphaLISA, 16 h; hits give low values | activity change, % at 57.5 µM | 4.7% of 360,000 active | AID 743279; in the data active means activity change below about -50%; inconclusive means mostly about -30% to -49%
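Secreted IL-1B measured by AlphaLISA bead assay after 16 h compound exposure of THP-1 cells; compounds (final up to 57.5 uM) added 1 h before LPS (250 ng/mL) and ATP (1.25 mM) stimulation; lower signal means less secretion.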
HT1080-NT tox: kills 2HG-producing HT-1080-NT fibrosarcoma cells | HT-1080-NT fibrosarcoma viability, CellTiter-Glo ATP luminescence, 48 h | Potency, µM (top dose mostly 46.1 µM), for inactives: at the highest dose activity, negative = less viability, most hits filed as cytotoxic | 1.6% of 360,000 active | AID 686970;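 further: NT is the 2HG producing partner of a matched IDH1 knockdown line; potency means the concentration at half of the fitted maximal effect; 0% = DMSO-treated cells and -100% = media-only wells without cells; nearly all actives have a fitted effect of over 55% in size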
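750 cells/well, RPMI + 5% FBS; 2 h settle, compound pin-transfer, 48 h at 37 degrees C. CellTiter-Glo 10 min RT, luminescence. Normalized to DMSO and media-only wells.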
TDP1 cell noCPT: qHTS for Inhibitors of human tyrosyl-DNA phosphodiesterase 1 (TDP1): qHTS in cells in absence of CPT | DT40 Tdp1-/- hTDP1 cells, no CPT, ATP luminescence, 48 h | Potency, µM (doses to about 46.2 µM), for the others: top-dose activity change, negative = growth inhibition, hits mostly inhibitors | 15% of 420,000 active; further: potency means the concentration at half of the fitted maximal effect; nearly all actives have a fitted effect of over 55% in size
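Seeded 400 DT40-hTDP1 cells/well (vehicle DMSO, no 20 nM CPT); pinned compounds; ≥48 hr at 37 °C; CellTiter-Glo luminescence as viability measure.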
HT1080 IDH1KD tx: toxicity to HT-1080 IDH1 knockdown cells (counter line); HT-1080 IDH1 knockdown viability, ATP luminescence, 48 h; Potency, µM (doses to about 46.1 µM), for the others: at the top dose activity, negative = toxicity, hits mostly cytotoxic; 2% of 360,000 active; AID 686971;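 further: potency means the concentration at half of the fitted maximal effect; 0% = DMSO wells and -100% = cell-free medium wells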
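Viability of IDH1-knockdown HT-1080 fibrosarcoma cells was assessed by CellTiter-Glo after 48 h at 37 °C with titrated compound; concentration-effect curves were classified by fit quality and response size.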
An asterisk follows results filed as active; [ ] = dose if it differs, or a comment. An excerpt weighted towards active compounds, which were near 19% of everything screened. Unless noted, the call rests on the fitted dose curve; in most records, active means well fitted curve in the direction sought with a large enough effect; inconclusive means small, poorly fitted or top-dose-only effect, or another doubt; inactive means no such curve, though single readings can be large; an effect the other way counts as inactive or inconclusive. Unless noted, on the % scale 0 is the no-effect control and ±100 the full control effect.

How did COc1cc(-c2n[nH]c(=S)n2/N=C/c2cccn2C)cc(OC)c1OC do in these assays?
TDP1 cell CPT: inconclusive; IL-1B inflam inh: 45; HT1080-NT tox: -17%; TDP1 cell noCPT: 18µM*; HT1080 IDH1KD tx: -21%

What do the screens show for `O=C(Cn1cnc([N+](=O)[O-])c1)Nc1ccc(Cl)cc1Cl`?
TDP1 cell CPT: 3%; IL-1B inflam inh: inconclusive; HT1080-NT tox: -1%; TDP1 cell noCPT: 0%; HT1080 IDH1KD tx: -7%

Results for O=C(CCn1c(=O)c2sccc2n(Cc2cccc(F)c2)c1=O)NCc1ccc2c(c1)OCO2 ?
TDP1 cell CPT: -3%; TDP1 cell noCPT: 1%

How did CC(=O)c1cccc(NC(=O)CCc2c(C)nc3c(-c4ccc(F)cc4)c(C)nn3c2C)c1 do in these assays?
TDP1 cell CPT: 2.6µM*; TDP1 cell noCPT: inconclusive

What do the screens show for `COc1ccc(/C=C\c2onc(C)c2S(=O)(=O)N2CCC(C(=O)Nc3ccc(Cl)cc3)CC2)cc1`?
TDP1 cell CPT: -12%; TDP1 cell noCPT: inconclusive

What do the screens show for `CCOC(=O)C1=CCN(S(=O)(=O)c2ccc(F)cc2)C1c1ccccc1` (centres undefined)?
TDP1 cell CPT: inconclusive; IL-1B inflam inh: 45; HT1080-NT tox: 2%; TDP1 cell noCPT: 21µM*; HT1080 IDH1KD tx: 6%

How did CSCC[C@H](NC(=O)Cc1c(C)c2c(cc(C)c3c(C)coc32)oc1=O)C(=O)O do in these assays?
TDP1 cell CPT: 16%; IL-1B inflam inh: -5; HT1080-NT tox: 19%; TDP1 cell noCPT: -1%; HT1080 IDH1KD tx: 6%

Results for NC(=NCCc1c[nH]c2ccccc12)NS(=O)(=O)c1ccc2ccccc2c1 ?
TDP1 cell CPT: 4.6µM*; IL-1B inflam inh: inconclusive; HT1080-NT tox: -26%; TDP1 cell noCPT: 5.2µM*; HT1080 IDH1KD tx: -28%

Results for O=C(NC1CCCCC1)C(c1cccnc1)N(C(=O)c1csnn1)c1ccccc1 (centres undefined) ?
TDP1 cell CPT: 0%; IL-1B inflam inh: 6; HT1080-NT tox: 16%; TDP1 cell noCPT: 2%; HT1080 IDH1KD tx: 12%

What do the screens show for `O=C(CN1C(=O)C2(SCC(=O)N2c2cccc(Cl)c2)c2ccccc21)NC1CCCCC1` (centres undefined)?
TDP1 cell CPT: 16µM*; TDP1 cell noCPT: 18µM*

Results for CN1C(=O)c2ccccc2Sc2ccc(NC(=O)c3ccccc3F)cc21 ?
TDP1 cell CPT: 18µM*; TDP1 cell noCPT: 15µM*

Results for N#Cc1ccsc1NC(=O)COC(=O)C1=NNC(=O)CC1 ?
TDP1 cell CPT: -5%; IL-1B inflam inh: 41; HT1080-NT tox: -5%; TDP1 cell noCPT: 20%; HT1080 IDH1KD tx: -5%

What do the screens show for `CCCCn1ccnc1C(=O)c1cc(S(=O)(=O)N2CCOCC2)ccc1C`?
TDP1 cell CPT: 12µM*; IL-1B inflam inh: -3; HT1080-NT tox: -4%; TDP1 cell noCPT: 10µM*; HT1080 IDH1KD tx: -5%

How did Cc1ccc(-n2nc(C(=O)N3CCN(c4ccccc4F)CC3)c3c4ccccc4n(C)c3c2=O)cc1 do in these assays?
TDP1 cell CPT: -27%; TDP1 cell noCPT: -6%

Results for Brc1ccc(Nc2c3c(nc4nncn24)CCC3)cc1 ?
TDP1 cell CPT: inconclusive; TDP1 cell noCPT: 18µM*

Results for CS(=O)(=O)c1ccc(NC(=O)c2ccc3c(c2)S(=O)(=O)N=C2CCCCCN23)cc1 ?
TDP1 cell CPT: -11%; IL-1B inflam inh: 5; HT1080-NT tox: -8%; TDP1 cell noCPT: 7%; HT1080 IDH1KD tx: -6%

Results for Cc1cccc(NC(=O)C(=O)NCC2CCCN2S(=O)(=O)c2cccs2)c1 (centres undefined) ?
TDP1 cell CPT: 13µM*; IL-1B inflam inh: 24; HT1080-NT tox: -3%; TDP1 cell noCPT: 8.2µM*; HT1080 IDH1KD tx: -20%

How did Cc1cc2nc(CCN(Cc3cccnc3)C(=S)Nc3ccc(F)cc3)[nH]c2cc1C do in these assays?
TDP1 cell CPT: inconclusive; IL-1B inflam inh: inconclusive; HT1080-NT tox: inconclusive; TDP1 cell noCPT: inconclusive; HT1080 IDH1KD tx: -29%

How did N[C@@H](Cn1cc(I)c(=O)n(Cc2ccc(C(=O)O)cc2)c1=O)C(=O)O do in these assays?
TDP1 cell CPT: 2%; TDP1 cell noCPT: 2%

What do the screens show for `c1ccc2c(c1)Cn1nnnc1-2`?
TDP1 cell CPT: -1%; IL-1B inflam inh: 24; HT1080-NT tox: 11%; TDP1 cell noCPT: -5%; HT1080 IDH1KD tx: 15%

How did OCC1OC(n2cnc3c(=S)nc[nH]c32)CC1O (centres undefined) do in these assays?
TDP1 cell CPT: 1%; IL-1B inflam inh: 15; HT1080-NT tox: -18%; TDP1 cell noCPT: -10%; HT1080 IDH1KD tx: inconclusive

Results for Cc1ccc(-c2nnc(SCC(=O)NCC3CCCO3)nc2-c2ccc(C)cc2)cc1 (centres undefined) ?
TDP1 cell CPT: inconclusive; IL-1B inflam inh: 9; HT1080-NT tox: -11%; TDP1 cell noCPT: 23µM*; HT1080 IDH1KD tx: 2%

How did Nc1cc2[nH]c(=O)c3ccccc3c2cc1[N+](=O)[O-] do in these assays?
TDP1 cell CPT: 23µM*; IL-1B inflam inh: -9; HT1080-NT tox: -2%; TDP1 cell noCPT: inconclusive; HT1080 IDH1KD tx: -27%

How did CC1CC1C(=O)N(C)CC(=O)Nc1ccc(Cl)c(C(F)(F)F)c1 (centres undefined) do in these assays?
TDP1 cell CPT: inconclusive; IL-1B inflam inh: -22; HT1080-NT tox: 9%; TDP1 cell noCPT: inconclusive; HT1080 IDH1KD tx: 3%

Results for CC(NC(=O)c1ccc(F)cc1)c1ccc2c(c1)CCCC2 (centres undefined) ?
TDP1 cell CPT: 21µM*; IL-1B inflam inh: -4; HT1080-NT tox: -9%; TDP1 cell noCPT: 13µM*; HT1080 IDH1KD tx: -5%

What do the screens show for `OC(c1cc(Cl)cc(Cl)c1)c1ncc(-c2cccc(F)c2)[nH]1` (centres undefined)?
TDP1 cell CPT: inconclusive; IL-1B inflam inh: inconclusive; HT1080-NT tox: inconclusive; TDP1 cell noCPT: 16µM*; HT1080 IDH1KD tx: inconclusive
